Molecules are shown by their SMILES. About 79,000 compounds went through this panel and 15% of them were active in at least one assay; those are over-represented in the sample as a whole. The source made the active and inactive calls. Rule as the data show it: active = growth inhibition above about 70%; inactive = the rest.

A short description of the first experiment: NCI Yeast Anticancer Drug Screen. Data for the bub3 strain (AID 167). The settings on record: S. cerevisiae bub3 mutant strain, at 50.0 µM, active compounds read high. The method in brief: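 Inhibition values come from growth of compound-treated mutant yeast normalised to vehicle-treated controls.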
Consider `CCOC(=O)Cn1c(=O)c2nc(SC)sc2n(-c2ccccc2)c1=O`, for which the growth inhibition was -1.45% (inactive).

Regarding `Nc1c(I)cc([N+](=O)[O-])cc1I`, the growth inhibition was 25.9% (inactive).

For `COc1ccc(-c2nc3ccccc3[nH]2)cc1`, the growth inhibition is -21.5% (inactive).

For the compound `O=C(Nc1ccc(S(=O)(=O)/N=c2\ncccn2C(=O)C(C(F)(F)F)C(F)(F)F)cc1)C(C(F)(F)F)C(F)(F)F`, the growth inhibition was 28.4% (inactive).

For the compound `CCOC(=O)C1=CNC(C(=O)OCC)C1c1cccn1-c1ccc(Cl)cc1[N+](=O)[O-]` (stereo not given), the growth inhibition is 3.8% (inactive).

With `COC(=O)CC(c1ccc2c(c1)OCO2)N1CCOCC1` (stereo not given), the growth inhibition is 21.2% (inactive).

In the case of `CC1=C2CCCCC2(C)C=C(C(=O)O)C1=O` (stereo not given), the growth inhibition was 12.2% (inactive).

Take `CC(=O)c1cc2c(cc1C)C(C)(C)CCC2`: the growth inhibition is -16.4% (inactive).

Consider `O=C(Nc1ccc(Cl)cc1)Nc1nnc2nc(CC(=O)c3ccccc3)c(=O)[nH]n12`, for which the growth inhibition is -21.9% (inactive).

As for `O=C(OC1(c2ccccc2)OC(=O)c2ccccc21)c1ccccc1C(=O)c1ccccc1` (stereo not given), the growth inhibition was 3.4% (inactive).

Regarding `CCCCCCC(=O)/C=C/c1ccccc1OCOC`, the growth inhibition is -18.9% (inactive).

On to `CSC1(SC2=NCCN2)SC2(NCCN2)S1`, for which the growth inhibition is -1.55% (inactive).

With `O=C1OC(c2ccccc2)=CC1(Cc1ccccc1)Cc1ccccc1`, the growth inhibition is 2.6% (inactive).

On to `O=S(=O)(Nc1ccccc1C(O)c1ccccc1)c1ccccc1` (stereo not given), for which the growth inhibition was 13.5% (inactive).

With `O=C(Nc1ccccc1Cl)c1ccc(F)cc1`, the growth inhibition was -21.4% (inactive).

Consider `S=C(NC1CCCCC1)N1CCC(CCCC2CCN(C(=S)NC3CCCCC3)CC2)CC1`, for which the growth inhibition was -41.8% (inactive).

For `O=C(O)c1c[nH]c2cc(O)ccc2c1=O`, the growth inhibition is 15.3% (inactive).

`c1ccc2nc(N3CCCC3)c(N3CCCC3)nc2c1`: the growth inhibition is 57.8% (inactive).

In the case of `O=C(NN1C(=O)C(Cl)C1c1cccc([N+](=O)[O-])c1)c1ccccc1O` (stereo not given), the growth inhibition was -27.1% (inactive).

For the compound `CCc1cc2c(c3c1CCC3=O)CC1(Cc3ccc(C)cc3C1)C2` (stereo not given), the growth inhibition is -22.1% (inactive).

On to `CC(=O)N(/C=C\C1=[N+](C)CCS1)c1ccccc1`, for which the growth inhibition was 18.1% (inactive).

In the case of `O=C1C2CN(Cc3ccccc3)CC2C(=O)N1c1ccccc1` (stereo not given), the growth inhibition was -37.7% (inactive).

For the compound `CC1(C)C[C@H](OC2CCCCO2)[C@H]2O[C@@]2(C)C1` (stereo not given in full), the growth inhibition is 18.4% (inactive).

As for `CC(=O)C1CCCCCCC1=O` (stereo not given), the growth inhibition was -11.8% (inactive).

`CC(C)(C)C1=CC(=N/N=c2\scc(-c3ccccc3)n2Cc2ccccc2)C=C(C(C)(C)C)C1=O`: the growth inhibition was -11.6% (inactive).

`Cc1ccc(Cl)cc1NC(=O)C(C)Oc1ccccc1` (stereo not given): the growth inhibition is 30.1% (inactive).

Turning to `CCOC(=O)c1cnc2cc3c(cc2c1Nc1ccc2c(c1)OCO2)OCO3`, the growth inhibition was 0% (inactive).

For the compound `Cc1ccc(S(=O)(=O)N(CCCc2c(Cl)nc(N)nc2Cc2ccccc2)c2ccccc2)cc1`, the growth inhibition is -0.8% (inactive).

`CC1CS(=O)(=O)CC(C)S1(=O)=O` (stereo not given): the growth inhibition is 14.7% (inactive).

Consider `c1ccc2cc3c(cc2c1)OP1(=NP2(=NP4(=N1)Oc1cc5ccccc5cc1O4)Oc1cc4ccccc4cc1O2)O3`, for which the growth inhibition was 15.7% (inactive).

As for `COc1ccc2c(c1)OC(C)(C)C(c1ccccc1)=C2c1ccc(OCCN2CCCC2)cc1`, the growth inhibition was 99.3% (active).

For the compound `Cc1ccc2nc(C(O)C(O)C(O)CO)[nH]c2c1` (stereo not given), the growth inhibition is -25.7% (inactive).

As to `COc1cccc(NC(=O)CSc2nnc(-c3ccc(NC(C)=O)cc3)o2)c1`, the growth inhibition is -25.4% (inactive).

As to `COC(=O)C1=C(NC(=O)Nc2ccc([N+](=O)[O-])cc2)OC(C)(C)C1c1ccc(Cl)cc1` (stereo not given), the growth inhibition is 1.1% (inactive).

As for `CCOP(=Nc1ccccc1)(OCC)OCC`, the growth inhibition is 1.75% (inactive).

`Nc1c(S(=O)(=O)O)cc(S(=O)(=O)O)c2ccc(N=Nc3ccccc3)c(O)c12`: the growth inhibition is -8.7% (inactive).

With `O=S1OCC#CCOS(=O)OCC#CCO1` (stereo not given), the growth inhibition was -3.7% (inactive).

With `S=c1cc(Cc2ccccc2)[nH]c(=S)[nH]1`, the growth inhibition was -14% (inactive).

As to `CCOC1CCC(C(C)=O)C(C#N)(C#N)C1(C#N)C#N` (stereo not given), the growth inhibition was -37.9% (inactive).

For `C1C2CC3(CO3)C1C1OC21` (stereo not given), the growth inhibition is -22.2% (inactive).

A further experiment is described as follows: NCI Yeast Anticancer Drug Screen. Data for the mlh1 rad18 strain (AID 175). The settings on record: S. cerevisiae mlh1 rad18 strain growth inhibition; at 50.0 µM; active compounds read high. Summed up:
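Steps: expose repair-defective yeast to compound; measure growth; express inhibition against vehicle-treated controls.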
Turning to `CCOC(=O)Cn1c(=O)c2nc(SC)sc2n(-c2ccccc2)c1=O`, the growth inhibition is 9.4% (inactive).

On to `Nc1c(I)cc([N+](=O)[O-])cc1I`, for which the growth inhibition was 19.9% (inactive).

`COc1ccc(-c2nc3ccccc3[nH]2)cc1`: the growth inhibition is -3.1% (inactive).

In the case of `O=C(Nc1ccc(S(=O)(=O)/N=c2\ncccn2C(=O)C(C(F)(F)F)C(F)(F)F)cc1)C(C(F)(F)F)C(F)(F)F`, the growth inhibition was -26.8% (inactive).

Turning to `CCOC(=O)C1=CNC(C(=O)OCC)C1c1cccn1-c1ccc(Cl)cc1[N+](=O)[O-]` (stereo not given), the growth inhibition is 40.8% (inactive).

On to `COC(=O)CC(c1ccc2c(c1)OCO2)N1CCOCC1` (stereo not given), for which the growth inhibition was 42.9% (inactive).

For `CC1=C2CCCCC2(C)C=C(C(=O)O)C1=O` (stereo not given), the growth inhibition was 23.4% (inactive).

Regarding `CC(=O)c1cc2c(cc1C)C(C)(C)CCC2`, the growth inhibition is 13.1% (inactive).

On to `O=C(Nc1ccc(Cl)cc1)Nc1nnc2nc(CC(=O)c3ccccc3)c(=O)[nH]n12`, for which the growth inhibition was 1.1% (inactive).

`O=C(OC1(c2ccccc2)OC(=O)c2ccccc21)c1ccccc1C(=O)c1ccccc1` (stereo not given): the growth inhibition was -25.9% (inactive).

For `CCCCCCC(=O)/C=C/c1ccccc1OCOC`, the growth inhibition is -4.45% (inactive).

On to `CSC1(SC2=NCCN2)SC2(NCCN2)S1`, for which the growth inhibition was -18.1% (inactive).

As for `O=C1OC(c2ccccc2)=CC1(Cc1ccccc1)Cc1ccccc1`, the growth inhibition is -5.15% (inactive).

For the compound `O=S(=O)(Nc1ccccc1C(O)c1ccccc1)c1ccccc1` (stereo not given), the growth inhibition was 34.4% (inactive).

Turning to `O=C(Nc1ccccc1Cl)c1ccc(F)cc1`, the growth inhibition is -3.85% (inactive).

As to `S=C(NC1CCCCC1)N1CCC(CCCC2CCN(C(=S)NC3CCCCC3)CC2)CC1`, the growth inhibition was -46.2% (inactive).

As to `O=C(O)c1c[nH]c2cc(O)ccc2c1=O`, the growth inhibition is -2.7% (inactive).

Regarding `c1ccc2nc(N3CCCC3)c(N3CCCC3)nc2c1`, the growth inhibition is -4.85% (inactive).

With `O=C(NN1C(=O)C(Cl)C1c1cccc([N+](=O)[O-])c1)c1ccccc1O` (stereo not given), the growth inhibition was -25.1% (inactive).

Consider `CCc1cc2c(c3c1CCC3=O)CC1(Cc3ccc(C)cc3C1)C2` (stereo not given), for which the growth inhibition is -44.7% (inactive).

For the compound `CC(=O)N(/C=C\C1=[N+](C)CCS1)c1ccccc1`, the growth inhibition is 12.7% (inactive).

On to `O=C1C2CN(Cc3ccccc3)CC2C(=O)N1c1ccccc1` (stereo not given), for which the growth inhibition is 18.2% (inactive).

As to `CC1(C)C[C@H](OC2CCCCO2)[C@H]2O[C@@]2(C)C1` (stereo not given in full), the growth inhibition is 3.95% (inactive).

As to `CC(=O)C1CCCCCCC1=O` (stereo not given), the growth inhibition is 16.1% (inactive).

Take `CC(C)(C)C1=CC(=N/N=c2\scc(-c3ccccc3)n2Cc2ccccc2)C=C(C(C)(C)C)C1=O`: the growth inhibition was -2.6% (inactive).

Take `Cc1ccc(Cl)cc1NC(=O)C(C)Oc1ccccc1` (stereo not given): the growth inhibition was 13.9% (inactive).

In the case of `CCOC(=O)c1cnc2cc3c(cc2c1Nc1ccc2c(c1)OCO2)OCO3`, the growth inhibition is 20% (inactive).

Turning to `Cc1ccc(S(=O)(=O)N(CCCc2c(Cl)nc(N)nc2Cc2ccccc2)c2ccccc2)cc1`, the growth inhibition is -4.65% (inactive).

As for `CC1CS(=O)(=O)CC(C)S1(=O)=O` (stereo not given), the growth inhibition was -7.05% (inactive).

As to `c1ccc2cc3c(cc2c1)OP1(=NP2(=NP4(=N1)Oc1cc5ccccc5cc1O4)Oc1cc4ccccc4cc1O2)O3`, the growth inhibition is 12.6% (inactive).

`COc1ccc2c(c1)OC(C)(C)C(c1ccccc1)=C2c1ccc(OCCN2CCCC2)cc1`: the growth inhibition is 99.7% (active).

On to `Cc1ccc2nc(C(O)C(O)C(O)CO)[nH]c2c1` (stereo not given), for which the growth inhibition is -12.7% (inactive).

Take `COc1cccc(NC(=O)CSc2nnc(-c3ccc(NC(C)=O)cc3)o2)c1`: the growth inhibition was -16.9% (inactive).

Turning to `COC(=O)C1=C(NC(=O)Nc2ccc([N+](=O)[O-])cc2)OC(C)(C)C1c1ccc(Cl)cc1` (stereo not given), the growth inhibition was 29.6% (inactive).

Consider `CCOP(=Nc1ccccc1)(OCC)OCC`, for which the growth inhibition is 9.4% (inactive).

Turning to `Nc1c(S(=O)(=O)O)cc(S(=O)(=O)O)c2ccc(N=Nc3ccccc3)c(O)c12`, the growth inhibition is -15.7% (inactive).

Regarding `O=S1OCC#CCOS(=O)OCC#CCO1` (stereo not given), the growth inhibition is 7.7% (inactive).

Consider `S=c1cc(Cc2ccccc2)[nH]c(=S)[nH]1`, for which the growth inhibition is 4.85% (inactive).

For `CCOC1CCC(C(C)=O)C(C#N)(C#N)C1(C#N)C#N` (stereo not given), the growth inhibition was -42.5% (inactive).

Turning to `C1C2CC3(CO3)C1C1OC21` (stereo not given), the growth inhibition was -10.8% (inactive).

The values are drawn from PubChem BioAssay (NCI).
